The values that follow come from PubChem BioAssay.

Values without a mark were called inactive.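 Rule for the calls: active = z-score of at least 1.8 in each of two replicates, scored against plate mean and spread of sample wells; inactive = the rest.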

This assay in a line: viability rescue of complex I mutant cybrids, primary screen, cell-based, galactose medium, ATP luminescence (AID 1645843).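 Note: positive z means more ATP and so rescue of galactose-driven cybrid death.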 The note with it: complex I mutant cybrid cells, 72 h, stronger effect = higher value.
On to `Cn1nc(NC(=O)Cn2ccc(-c3ccsc3)n2)c2ccccc21`, for which the z-score is 0.985.
As for `CN1CCN(Cc2cnc3ccccc3c2)CC1CCO` (configuration not stated), the z-score is 0.
In the case of `CC1Cc2cc(C(=O)N3CCC(n4cc(CCO)nn4)CC3)ccc2O1` (configuration not stated) it was 0.36; in that of `Cc1ccc2nc(Cn3cnc4ccc(F)cc4c3=O)cn2c1`, -0.15; in that of `N#Cc1ccc(C(=O)N2CCNC(=O)C2Cc2ccccc2)cc1` (configuration not stated), -0.47.
For `Cc1nn(C)cc1-c1ccnc(N2CCN(Cc3ccc(F)cc3)C(=O)C2)n1`, the z-score is 0.865.
As to `O=C(C1CCCCCC1)N1CCC(n2cc(C3CC3)nn2)CC1`, the z-score was -0.53.
As to `O=C1CCCc2occ(C(=O)N3CCc4[nH]nc(C5CCC5)c4C3)c21`, the z-score is 0.15.
In the case of `Cc1cccc(-n2cc(CN(C)C(=O)C(=O)c3ccco3)cn2)c1` it was 0.6.
Take `O=C(c1ccc(OC2(C(=O)O)CCSCC2)cc1)N1CCOCC1`: the z-score was -0.515.
For `OC1(c2ccccc2)CCN(Cc2ccccc2Cl)C1` (configuration not stated), the z-score is -1.11.
Then `NCCCNC1CCN(c2ccc(-c3cccc(F)c3)cc2)CC1`, with -1.31.
Take `NC(=O)NCc1cn(CC2CCN(C(=O)C3CCCCCC3)CC2)nn1`: the z-score was -0.565.
Then `COC(=O)c1nn(CC(=O)Nc2cnn(C)n2)c2ccccc12`, with 1.92; and `COc1ccc(-c2cccc(C(=O)c3nccn3C)c2)c(C)c1`, with -0.555; and `COc1nc2c(cc1C(=O)N1CCOc3ccccc31)CCC2`, with 0.225.
Then `FC(F)(F)c1cccc(Cc2noc(CCCN3CCCCC3)n2)c1`, with 0.61.
